# FBPA Giardia inh: qHTS Assay for Inhibitors of Fructose-1,6-bisphosphate Aldolase from Giardia Lamblia; purified Giardia FBPA; Potency, µM (highest dose often 59.6 µM), for the others: at the top dose activity, negative = inhibition, usual class: inhibitors; 0.71% of 290,000 active; note: % is set by controls: 0 for no effect and ±100 for the full control effect; nearly all actives have a fitted effect of over 55% in size
# Target sequence (A8B2U2 whole entry, looked up): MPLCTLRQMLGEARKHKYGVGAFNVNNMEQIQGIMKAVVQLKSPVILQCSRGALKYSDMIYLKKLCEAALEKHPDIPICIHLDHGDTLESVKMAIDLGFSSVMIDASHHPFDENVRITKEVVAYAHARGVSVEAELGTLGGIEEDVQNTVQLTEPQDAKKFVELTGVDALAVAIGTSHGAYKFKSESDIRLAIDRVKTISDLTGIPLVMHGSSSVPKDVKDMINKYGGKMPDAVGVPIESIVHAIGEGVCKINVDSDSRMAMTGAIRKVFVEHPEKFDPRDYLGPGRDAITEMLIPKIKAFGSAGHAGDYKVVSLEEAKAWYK
#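 40 nM FBPA preincubated 10 min at RT with compound (up to 57.5 uM final), then substrate plus GAPDH/TPI/NAD/arsenate coupling and diaphorase/resazurin added. Fluorescence read after 20 min at RT, 525/598 nm.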
# Tb PYK inh: qHTS of Trypanosoma Brucei Inhibitors. pyruvate kinase (Trypanosoma brucei), Q57TT1. TbPYK enzyme, Kinase-Glo Plus ATP luminescence, 45 min. Potency, µM (top dose mostly 76.8 µM), for the others: at the highest dose activity, negative = inhibition, usual class: inhibitors. 0.12% of 410,000 active; note: % is set by controls: 0 for no effect and ±100 for the full control effect; nearly all actives have a fitted effect of over 50% in size
#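 Activity of T. brucei pyruvate kinase was followed by Kinase-Glo Plus luminescence after the enzyme reacted 45 min at room temperature with 130 uM ADP (final) and substrate. Test compounds were added before ADP at multiple concentrations.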
# LmPK inh: qHTS Assay for Inhibitors of Leishmania Mexicana Pyruvate Kinase (LmPK); Potency, µM (top dose mostly 57.5 µM), without a hit: at the top dose activity change, negative = inhibition, hits mostly inhibitors; Q27686; 0.37% of 290,000 active; purified LmPK, Kinase-Glo ATP luminescence, 1 h; note: % is set by controls: 0 for no effect and ±100 for the full control effect
#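 Screened at intermediate enzyme activity to detect both inhibitors and activators: LmPK at 0.1 nM, with a 0.5 nM enzyme column as activation reference. PEP 0.5 mM, ADP 0.1 mM; ATP detected by luminescence after 1 h.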
# Sm TGR block: qHTS Assay for the Inhibitors of Schistosoma Mansoni Peroxiredoxins | Potency, µM (doses to about 114 µM), without a hit: at the top dose activity change, negative = inhibition, usual class: inhibitors | purified TGR, DTNB reduction, TNB absorbance 405 nm | 3% of 360,000 active | AID 485364, 2010; note: % is set by controls: 0 for no effect and ±100 for the full control effect; nearly all actives have a fitted effect of over 60% in size
#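 First, TGR (20 nM dispensed) and NADPH were mixed with compound. Second, a 15 min room-temperature incubation followed. Third, further NADPH and then DTNB were added to start the reaction. Finally, TNB absorbance was monitored kinetically.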
# NS1 inh: qHTS Assay for Inhibitors of Influenza NS1 Protein Function | Potency, µM (doses to about 46.1 µM), for the others: top-dose activity, positive = more growth | 0.4% of 270,000 active; calls by dose curve; note: actives are rising curves; nearly all actives have a fitted effect of over 50% in size
#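 Growth recovery, yeast-based: influenza A NS1 expressed in S. cerevisiae causes slow growth, and suppressors are detected by OD600. The parent strain without NS1 is used as positive control.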
# RE007 growth inh: qHTS Assay for Inhibitors of the HIV-1 protein Vpr | S. pombe RE007 Vpr strain, BacTiter-Glo ATP luminescence, 24 h | Potency, µM (highest dose often 92.2 µM), for inactives: at the highest dose activity change, negative = less growth, usual class: inhibitors | 0.21% of 360,000 active; active = well fitted falling curve with a large enough effect; inconclusive = small, poorly fitted or top-dose-only effect; inactive = no such curve, though single readings can be large or run the other way; note: % is set by controls: 0 for no effect and ±100 for the full control effect; nearly all actives have a fitted effect of over 50% in size
#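 Fission yeast strain RE007, carrying one chromosomally integrated HIV-1 vpr copy, was seeded at OD 0.01 in PMG+AL medium with 23 nL pinned compound. After 24 h at 30 °C and 99% humidity, viability was read by BacTiter-Glo luminescence.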
# * = called active by the depositor; ? = inconclusive; . = no result shown; [ ] = another dose, or the depositor's remark. Hits are enriched below; roughly 3.5% of the tested compounds scored in any of these assays. Unless noted, calls come from the whole dose curve; as a rule, active = well fitted curve in the direction sought with a large enough effect; inconclusive = small, poorly fitted or top-dose-only effect, or another doubt; inactive = no such curve, though single readings can be large; an effect the other way counts as inactive or inconclusive. Potency is the fitted concentration of half-maximal effect.
SMILES,FBPA Giardia inh,Tb PYK inh,LmPK inh,Sm TGR block,NS1 inh,RE007 growth inh
Cc1ccc(C(=O)C(NC(=O)c2ccco2)Nc2sc3c(c2C(N)=O)CCCC3)cc1 (stereo not drawn),-28%,.,-3%,28µM*,7%,.
O=C(c1cccc(S(=O)(=O)N2CCc3ccccc32)c1)N1CCN(c2ccccc2)CC1,.,0%,.,40µM*,.,-3%
Cc1ccc2[nH]cc(CCNC(=O)/C=C/c3ccco3)c2c1,-3%,-2%,2%,28µM*,-13%,-9%
CC(=O)COc1ccc2c(c1C)O/C(=C\c1ccco1)C2=O,-1%,4%,6%,20µM*,-1%,?
O=C1COc2ccc(C(=O)COC(=O)c3nc(Cl)ccc3Cl)cc2N1,.,-5%,.,14µM*,.,8%
CCCCN=Cc1c(C)[nH]n(-c2ccccc2)c1=S,?,7.9µM*,?,0%,.,1%
COc1cc(NS(=O)(=O)c2ccc3c(c2)CC(=O)N3)cc(OC)c1OC,.,-3%,.,7%,.,.
O=[N+]([O-])c1ccc(O)c([N+](=O)[O-])c1,22%,1%,.,.,.,8%[18.4 µM]
CCOc1ccccc1C1C(C#N)=C(N)Oc2cc(C)n(Cc3ccccn3)c(=O)c21 (stereo not drawn),?,-20%,-1%,35µM*,8%,4%
CO/N=C1\CN(c2nc3c(cc2F)c(=O)c(C(=O)O)cn3C2CC2)CC1CN (stereo not drawn),-1%,3%,.,.,.,.
Cc1ccc(C(=O)c2cc(O)c(O)c([N+](=O)[O-])c2)cc1,.,-5%,.,.,.,.
CCOc1ccc(-c2cn3ccccc3n2)cc1,-16%,?,13µM*,.,-7%,?
CN(C)c1ccc(/C=N/NC(=O)C(O)(c2ccccc2)c2ccccc2)o1,-29%,?,2%,10µM*,-6%,3%
O=C1COc2ccc(C(=O)COC(=O)c3ncc(Cl)c(Cl)c3Cl)cc2N1,.,4%,.,50µM*,.,6%
Cc1cc(C)c(OCCCn2ccnc2)c(C)c1,?,-10%,3%,0%,9%,-4%
CCCN(CCC)CCNC(=O)c1cc2c(=O)n(C)c3ccccc3c2n1C,-8%,1%,-1%,50µM*,-6%,-7%
COc1ccc(OC)c(C2C(C#N)=C(N)Oc3c2c(C)nn3-c2ccc(C)cc2)c1 (stereo not drawn),6%,-7%,0%,-5%,-16%,-27%
Cc1ccc(NC(=O)N2CCN(c3nnc(C)c4c(C)n(-c5ccc(Cl)cc5)nc34)CC2)c(C)c1,.,0%,.,-3%,.,.
COc1cccc(NC(=O)N(CCC(C)C)C2CCN(C(C)C)CC2)c1,.,-3%,.,5%,.,.
Cc1cccc2cc(/C=C/C(=O)c3ccco3)c(Cl)nc12,7%,-2%,1%,7.9µM*,-47%,-13%
Nc1ncnc2c1ncn2[C@H]1O[C@@H](C(=O)OCCO)[C@@H](O)[C@H]1O,.,.,.,.,-3%,.
CCN1CCN(CCCNC(=O)c2cc3c(s2)-c2c(C)cccc2OC3)CC1,.,-10%,.,-8%,.,.
O=C(CSc1ccc(-c2ccco2)nn1)N1CCCCC1,13µM*,-8%,-6%,?,.,-7%
CCOC(=O)C1=C(CS(=O)(=O)c2ccc(F)c(C)c2)NC(=O)NC1c1ccccc1OC (stereo not drawn),.,-2%,.,-1%,.,.
CN(NC(=O)/C=C/C(=O)O)c1ncc(C(F)(F)F)cc1Cl,0%,8%,5%,20µM*,.,-24%
SMILES,FBPA Giardia inh,Tb PYK inh,LmPK inh,Sm TGR block,NS1 inh,RE007 growth inh
COc1ccccc1CN(C)C(C)C(=O)Nc1cccc(C(C)=O)c1 (stereo not drawn),2%,0%,5%,-5%,.,12%
COC(=O)c1ccccc1NC(=O)CSc1nncn1C,1%,2%,5%,-5%,.,3%
CCN1CCN(C(c2cccc(F)c2)c2c(O)cc(C)n(CCOC)c2=O)CC1 (stereo not drawn),.,0%,.,4µM*,.,.
Cc1cc(C)cc(N2CC(c3nc(-c4ccccc4C)no3)CC2=O)c1 (stereo not drawn),.,5%,.,3%,.,.
Cc1nc(N)sc1-c1csc(Nc2ccccc2)n1,-23%,-5%,-5%,-13%,16%,-27%
O=C(Nc1ccc2oc(-c3cccnc3)nc2c1)c1ccc(-c2ccccc2OC(F)(F)F)o1,.,-2%,.,?,.,.
Cc1ccc(NC(=O)NNS(=O)(=O)c2ccc(Br)cc2)cc1,2%,-3%,0%,-16%,1%,2%
Cn1c(=O)c2c(-c3ccccc3Cl)n(-c3cc(Cl)ccc3O)cc2n(C)c1=O,.,-5%,.,13µM*,.,.
Cc1ccc(CNc2ccc3c(c2)OCO3)c(C)c1,?,.,-6%,40µM*,-1%,.
O=C(NCc1ccco1)c1nc2nc(-c3cccs3)cc(C(F)(F)F)n2n1,-5%,-14%,12%,32µM*,6%,-2%
O=C(Nc1ccccc1)c1cccc(S(=O)(=O)N2CCCCC2)c1,-4%,.,-1%,35%,-4%,6%[3.69 µM]
Cc1ccc(/C=N/NC(=O)c2cc(C)oc2C)cc1,2%,-2%,13µM*,-8%,-1%,-26%
CCOC(=O)c1ccc(OC(=O)c2cn(-c3cccc(OC)c3)c(=O)c3ccccc23)cc1,.,1%,.,8%,.,.
CCN(C(=O)c1cc2c(=O)oc3ccc(C)cc3c2s1)c1ccccc1F,.,6%,.,0%,.,.
Cc1ccc(C)n1-c1sccc1C(=O)O,-13%,-12%,16%,40µM*,?,?
Clc1ccc(CNc2cc(-c3ccccc3)nc3nncn23)cc1,.,1%,.,-7%,.,.
O=C(CCCSc1ccc(Cl)cc1)Nc1ccccc1O,4%,7%,-8%,-10%,-128%,35µM*
Cc1c(Cl)cccc1NC(=O)CSc1nc(=O)[nH]c2c1CCC2,.,-4%,.,4%,.,.
CN(C(=O)CO)c1c(I)c(C(=O)NCC(O)CO)c(I)c(C(=O)NCC(O)CO)c1I (stereo not drawn),.,10%,.,.,.,.
O=C(NCCCO)c1ccc2nc(-c3ccco3)c(-c3ccco3)nc2c1,?,?,-14%,2.5µM*,.,-28%
COC(=O)c1cc2c(n(-c3ccccc3)c1=O)CCCC2=O,.,-6%,.,.,.,8%
CCOC(=O)CCN(c1ccccc1)S(=O)(=O)c1cc(-c2cc(C)no2)ccc1C,.,4%,.,7%,.,.
COc1ccc(Nc2oc(COc3ccccc3OC)nc2C#N)cc1,-8%,-3%,-2%,18µM*,16%,7%
CN1C2CCC1CC(NC(=O)n1c(=O)[nH]c3ccccc31)C2 (stereo not drawn),.,-6%,.,.,.,.

# Bioassay records: PubChem BioAssay, National Center for Advancing Translational Sciences (NCATS)
